# A number with no mark means an inactive call. Results filed as inconclusive are left out. The source made the active and inactive calls. Unless noted, the call rests on the fitted dose curve; in most records, active means well fitted curve in either direction with a large enough effect (not every such curve was filed as active); inconclusive means small, poorly fitted or top-dose-only effect, or another doubt; inactive means flat fitted curve, though single readings scatter.
# What was measured:
# [1] = molecular target: Lysosomal acid glucosylceramidase (Homo sapiens) (UniProt P04062); test: Glucocerebrosidase-p2 (AID 348; in the data active means potency below about 10 µM; further: potency means the concentration at half of the fitted maximal effect); settings: purified GBA, blue fluorogenic substrate, 40 min
# Procedure, shortened: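 Compounds titrated from 0.6 nM upwards against 0.2 nM enzyme in pH 5.9 citric acid/KH2PO4, taurocholate, tween-20; blue fluorogenic substrate 80 uM, 40 min room temperature, stopped and read Ex 365/Em 440 for AC50.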
# [2] = AP1 Signaling Pathway (AID 357); settings: ME-180 AP-1-bla reporter, EGF-induced, beta-lactamase ratio, 5 h; at 7.69 µM (top of the series) unless noted; further: on the % scale 0 is the no-effect control and ±100 the full control effect
# Procedure, shortened: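 ME-180 cells with beta-lactamase reporter under AP-1 response element, stimulated with EC50 EGF; compounds tested in titration series, 5 h at 37 °C. CCF4 substrate added 2.5 h at room temperature; 460/530 nm emission ratio gave %activity and AC50.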
# [3] = NFAT Signaling Pathway (AID 444); settings: Jurkat NFAT-bla M1, carbachol, beta-lactamase ratio, 5 h; at 7.69 µM (top of the series) unless noted;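 further: carbachol stimulus at about its EC50 of 1 µM final; on the % scale 0 is the no-effect control and ±100 the full control effect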
# Procedure, shortened: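 Read-out: CCF4 FRET ratio (460 nm/530 nm) after 1 h RT dye loading, used for %activity and AC50 from titration series. Cells: Jurkat NFAT-β-lactamase/M1 line, treated with compound plus 1 uM carbachol for 5 h, 37 °C.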
# [4] = Stat Signaling Pathway (AID 446); settings: ME-180 SIE beta-lactamase reporter, IL-6 stimulated, 5 h; at 7.69 µM (top of the series) unless noted;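 further: ME-180 cervical cancer cells given 40 pM IL-6 alongside compound; SIE-controlled beta-lactamase reporter measured as 460/530 nm FRET emission ratio; on the % scale 0 is the no-effect control and ±100 the full control effect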
# Procedure, shortened: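 ME-180 cells carrying a SIE-driven beta-lactamase reporter are stimulated with 40 pM IL-6 for 5 h at 37C in the presence of compound. The 460/530 nm FRET substrate ratio is read after 2.5 h at RT. Data are normalised to 300 pM IL-6 and to 125 nM JAK inhibitor controls.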
# [5] = molecular target: Glucocorticoid receptor (Homo sapiens) (UniProt P04150); test: GR-GFP Redistribution (AID 450;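 active means compounds whose dose series gives a full or clear partial fitted curve of increased nuclear translocation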; further: potency means the concentration at half of the fitted maximal effect); settings: U2OS GR-GFP nuclear translocation, laser cytometry, 2 h
# [6] = molecular target: Glucocorticoid receptor (Homo sapiens) (UniProt P04150); test: GR-EFC Redistribution (AID 451; calls by dose curve; further: potency means the concentration at half of the fitted maximal effect); settings: CHO-K1 GR-EFC translocation, beta-gal luminescence, 2 h
# Procedure, shortened: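 Translocation of GR-ED fusion to nuclear EA restores b-gal, read by luminescence after 1 h room-temperature detection. Engineered CHO-K1 biosensor cells, 1,000/well, exposed 2 h at 37 C to titrations up to 46 uM final.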
# [7] = molecular target: Mitogen-activated protein kinase 10 (Mus musculus) (UniProt Q61831); test: JNK3 AlphaScreen Assay (AID 530); settings: JNK3 lysate, c-Jun phosphorylation; series mostly up to 11.4 µM;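 further: kinase came from lysate of stimulated human HepG2 cells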; further: potency means the concentration at half of the fitted maximal effect;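 on activity change, negative = inhibition: signal reports phosphorylation of biotinylated GST-cJun 1-79 at Ser73 with 10 µM ATP; on the % scale 0 is the no-effect control and ±100 the full control effect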
# Procedure, shortened: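 Compound titrations were preincubated 15 minutes at room temperature with substrate, antibody and pre-activated JNK3-containing HepG2 lysate. Reactions were started with 10 uM ATP and stopped with EDTA-containing bead buffer for AlphaScreen detection.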
# [8] = molecular target: 3',5'-cyclic-AMP phosphodiesterase 4B (Homo sapiens) (UniProt Q07343); test: qHTS Assay for Inhibitors of PDE-IV (AID 607; active means well fitted activation curve with a large enough effect in the main read-out, with a control signal flat, not every such curve was filed as active; further: % of control where 0% means no effect); settings: HEK293 ACTOne CNG channel cells, membrane potential fluorescence; series mostly up to 22.9 µM
# Procedure, shortened: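 HEK293 ACTOne cells with CNG channel (1000/well), endogenous PDE4; membrane potential dye, compounds up to 22.9 uM final. Fluorescence Ex 535/Em 590; RO 20-1724 (100 uM final) as reference.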
# Lysosomal acid glucosylceramidase (Homo sapiens), sequence (P04062 whole entry, looked up): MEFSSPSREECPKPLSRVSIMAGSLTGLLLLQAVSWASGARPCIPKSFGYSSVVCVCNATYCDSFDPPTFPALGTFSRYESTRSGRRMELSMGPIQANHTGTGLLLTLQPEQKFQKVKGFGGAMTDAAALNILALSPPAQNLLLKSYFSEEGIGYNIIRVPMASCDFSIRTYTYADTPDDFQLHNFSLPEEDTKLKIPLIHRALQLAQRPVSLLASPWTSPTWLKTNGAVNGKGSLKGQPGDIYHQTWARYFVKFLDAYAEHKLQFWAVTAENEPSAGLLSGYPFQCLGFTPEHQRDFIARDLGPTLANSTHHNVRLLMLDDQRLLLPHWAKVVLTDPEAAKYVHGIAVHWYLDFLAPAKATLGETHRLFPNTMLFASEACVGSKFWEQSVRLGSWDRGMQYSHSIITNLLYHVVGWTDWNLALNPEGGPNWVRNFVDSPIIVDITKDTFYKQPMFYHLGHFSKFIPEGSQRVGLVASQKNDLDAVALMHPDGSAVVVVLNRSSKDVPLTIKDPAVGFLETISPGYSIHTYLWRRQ
# 3',5'-cyclic-AMP phosphodiesterase 4B (Homo sapiens), sequence (Q07343 whole entry, looked up): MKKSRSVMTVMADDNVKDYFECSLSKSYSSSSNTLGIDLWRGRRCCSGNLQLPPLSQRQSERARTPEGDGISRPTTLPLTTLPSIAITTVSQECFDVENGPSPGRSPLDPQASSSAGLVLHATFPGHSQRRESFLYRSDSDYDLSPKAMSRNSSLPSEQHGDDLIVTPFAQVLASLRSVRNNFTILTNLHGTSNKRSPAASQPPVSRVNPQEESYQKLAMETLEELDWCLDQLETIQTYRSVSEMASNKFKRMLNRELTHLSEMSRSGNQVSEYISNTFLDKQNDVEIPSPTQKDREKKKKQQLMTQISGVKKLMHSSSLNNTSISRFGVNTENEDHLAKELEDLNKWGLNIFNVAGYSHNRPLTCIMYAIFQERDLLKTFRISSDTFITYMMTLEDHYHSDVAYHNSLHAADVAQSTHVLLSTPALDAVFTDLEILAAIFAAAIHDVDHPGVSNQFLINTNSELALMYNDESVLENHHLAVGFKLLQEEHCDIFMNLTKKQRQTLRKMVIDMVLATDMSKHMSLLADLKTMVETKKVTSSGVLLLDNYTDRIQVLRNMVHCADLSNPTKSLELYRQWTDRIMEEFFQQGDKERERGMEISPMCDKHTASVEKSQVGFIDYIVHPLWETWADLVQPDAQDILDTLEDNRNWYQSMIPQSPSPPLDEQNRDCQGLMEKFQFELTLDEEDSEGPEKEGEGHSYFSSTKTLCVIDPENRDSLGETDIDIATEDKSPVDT
# Glucocorticoid receptor (Homo sapiens), sequence (P04150 whole entry, looked up, the tested form may be a part): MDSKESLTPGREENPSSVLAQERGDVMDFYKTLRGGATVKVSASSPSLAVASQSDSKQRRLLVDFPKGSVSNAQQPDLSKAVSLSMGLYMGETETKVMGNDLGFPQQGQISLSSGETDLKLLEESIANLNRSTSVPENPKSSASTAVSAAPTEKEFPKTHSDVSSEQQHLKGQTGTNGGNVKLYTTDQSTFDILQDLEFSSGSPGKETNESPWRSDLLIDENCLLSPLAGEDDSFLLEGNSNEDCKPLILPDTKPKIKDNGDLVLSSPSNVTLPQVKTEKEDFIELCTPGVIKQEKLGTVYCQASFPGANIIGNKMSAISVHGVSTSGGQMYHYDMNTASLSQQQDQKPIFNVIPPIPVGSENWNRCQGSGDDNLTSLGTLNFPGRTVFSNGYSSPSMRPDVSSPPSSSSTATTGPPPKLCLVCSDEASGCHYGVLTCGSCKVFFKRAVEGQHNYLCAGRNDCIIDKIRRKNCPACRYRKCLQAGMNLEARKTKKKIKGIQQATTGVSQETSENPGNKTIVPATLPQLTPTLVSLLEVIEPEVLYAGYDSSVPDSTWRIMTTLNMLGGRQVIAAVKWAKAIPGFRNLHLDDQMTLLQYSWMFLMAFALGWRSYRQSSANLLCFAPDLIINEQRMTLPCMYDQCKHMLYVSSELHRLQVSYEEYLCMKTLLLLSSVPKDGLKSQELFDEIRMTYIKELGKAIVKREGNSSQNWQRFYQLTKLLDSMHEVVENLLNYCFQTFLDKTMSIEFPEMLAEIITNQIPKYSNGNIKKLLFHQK
SMILES,Potency [1] [µM],"activity change, negative = inhibition [2] [%]","activity change, negative = inhibition [3] [%]","activity, negative = inhibition [4] [%]",Potency [5] [µM],Potency [6] [µM],Potency [7],Potency [8]
C(=N/Nc1ccccn1)/c1cccnc1,> 11.4,3.9,5.25,2.75,> 46,> 9.22,inactive,inactive
N[C@@H](CCCCO)C(=O)O,> 11.4,4.11,-3.02,-3.96,> 46,> 9.22,inactive,inactive
NC(=O)C/C=C\CC(N)=O,> 11.4,1.15,10.3,-3.27,> 46,> 9.22,inactive,inactive
C[N+](C)(N)Cc1nc(-c2ccc(Cl)cc2)no1,> 11.4,3.76,-6.01,4.26,> 46,> 9.22,inactive,inactive
CC(=O)O[C@@H]1CC[C@]2(C)C(=C[C@@H]([C@@H]3C=C4C[C@@H](OC(C)=O)CC[C@]4(C)C4=C3[C@H]3C[C@@H]5O[C@@]6(CC[C@H](C)CO6)[C@@H](C)[C@@H]5[C@@]3(C)CC4)C3=C2CC[C@@]2(C)[C@H]4[C@@H](C)[C@]5(CC[C@H](C)CO5)O[C@@H]4C[C@H]32)C1,> 11.4,7.21,21,-1.63,> 46,> 9.22,inactive,inactive
Nc1ccn([C@H]2O[C@H](CO)[C@@H]3[O][Sn]([c]4ccccc4)([c]4ccccc4)[O][C@H]32)c(=O)n1,> 11.4,-22.1,-9.06,-20.4,> 46,> 9.22,inactive,inactive
COc1ccc(Br)c2c1C[C@H](C(=O)O)CC2,> 11.4,12.4,2.11,-1.98,> 46,> 9.22,inactive,inactive
O=C(O)c1ccc(C(=O)O)c2c(C(=O)O)ccc(C(=O)O)c12,> 11.4,-5.07,5.59,-1.89,> 46,> 9.22,inactive,inactive
Cc1cc2cc3c(=O)[nH]c(=O)[nH]c3nc2cc1C,> 11.4,-6.37,11.7,-6.9,> 46,> 9.22,inactive,inactive
O=C(O)CNC(=O)[C@H]1NC(C(F)(F)F)(C(F)(F)F)OC1(C(F)(F)F)C(F)(F)F,> 11.4,-4.91,10.9,-14.7,> 46,> 9.22,inactive,inactive
N=C(N)SCCON1C(=O)c2ccccc2C1=O,> 11.4,5.96,-3.83,-5.8,> 46,> 9.22,inactive,inactive
CC(C)[C@H](N=Cc1ccccc1O)C(=O)O,> 11.4,-4.87,4.44,-0.012,> 46,> 9.22,inactive,inactive
NC1=N[C@H](c2ccc(Cl)cc2)N(c2ccc(S(N)(=O)=O)cc2)C(N)=N1,> 11.4,-2.15,-10.1,-0.371,> 46,> 9.22,inactive,inactive
CS[C@@H](CC(=O)O)C(=O)O,> 11.4,2.29,3.57,2.44,> 46,> 9.22,inactive,inactive
CN1CCN(CC(=O)Nc2cccc3ccccc23)CC1,> 11.4,-2.71,5.99,15.2,> 46,> 9.22,inactive,inactive
Nc1nc2c(ncn2[C@H]2CC[C@@H](CO)O2)c(=O)n1C(=O)c1ccccc1,> 11.4,5.69,-10.1,0.604,> 46,> 9.22,inactive,inactive
O=C1CSC(=S)N1/N=C\c1ccc(Cl)c([N+](=O)[O-])c1,> 11.4,1.11,6.49,1.79,> 46,> 9.22,inactive,inactive
O=C(NC1(C(=O)O)CCCC1)c1ccccc1,> 11.4,-4.54,12,6.79,> 46,> 9.22,inactive,inactive
C[C@@H](CCC[C@@H]1SC[C@H]2NC(=O)N[C@H]12)C(=O)O,> 11.4,-0.543,-21.7,-4.44,> 46,> 9.22,0.0316 µM (active),inactive
c1ccc(CCNCc2ccco2)nc1,> 11.4,3.76,-2.01,1.92,> 46,> 9.22,inactive,inactive
Cc1ccc(S(=O)(=O)OC2CCN(C)CC2)cc1,> 11.4,0.369,2.31,3.66,> 46,> 9.22,inactive,inactive
Cn1c(=O)c2c(ncn2CCSS(=O)(=O)O)n(C)c1=O,> 11.4,-0.109,18.1,-2.16,> 46,> 9.22,inactive,inactive
C[C@@H](SCc1ccccc1)C(=O)O,> 11.4,-4.75,12.1,-3.81,> 46,> 9.22,inactive,inactive
O=S(=O)(c1ccccc1)N1CCN(S(=O)(=O)c2ccccc2)c2ccccc21,> 11.4,-16.4,-13.6,-7.57,> 46,> 9.22,inactive,inactive
O=S(=O)(c1ccc2ccccc2c1)N1CCN(S(=O)(=O)c2ccc3ccccc3c2)CC1,> 11.4,-2.95,-5.78,0.106,> 46,> 9.22,inactive,inactive
c1ccc(CN2CCC3(CC2)SSC2(CCN(Cc4ccccc4)CC2)SS3)cc1,> 11.4,3.33,3.92,-1.41,> 46,> 9.22,inactive,inactive
O=C(O)[C@@H]1CCCN1Cc1cc2ccccc2c2ccccc12,> 11.4,21.6,17.3,2.3,> 46,> 9.22,inactive,inactive
C[C@H](CCC(=O)NN)[C@@H]1CC[C@@H]2[C@H]3CC[C@H]4C[C@@H](O)CC[C@@]4(C)[C@@H]3CC[C@]21C,> 11.4,12.8,17,-5.92,> 46,> 9.22,inactive,inactive
C[C@@H](N)/C(N)=N/O,> 11.4,-1.61,6.7,5.63,> 46,> 9.22,inactive,inactive
CSCC[C@@H](C(=O)O)N(C)C,> 11.4,3.21,7.85,2.15,> 46,> 9.22,inactive,inactive

# From PubChem BioAssay (NCATS)
